From PubChem BioAssay come the findings set out here.

Where “and” joins values, the source holds several entries; their conditions need not be identical. Equal values may be shown once. Inconclusive results are not listed. Calls of active or inactive are those of the source. Unless noted, cut-off not given; nearly all actives show AC50 up to about 30 µM.

Test [1] is described as follows: Wnt pathway potentiators raising nuclear beta-catenin – imaging, WNT3A-conditioned medium, mouse C2C12, NPC library, primary screen (AID 1117326; in the data active means nuclear beta-catenin stimulation mostly above about 4.2%, no sharp cut-off; inactive means mostly below about 10%). The conditions noted are these: stronger effect = higher value.
Test [2] in a line: stimulators of insulin release from INS-1E, primary screen, cell-based, 5 mM glucose, NPC library (AID 1117329;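 active means compound raises insulin release from rat beta cells at 5 mM glucose, no numeric limit stated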). The conditions noted are these: rat INS-1E insulin secretion, at 10 µM, stronger effect = higher value.
Test [3] can be described thus: growth inhibition of GSK3B-pretreated HCT116 cells – cell-based, CellTiter-Glo, 0.2 to 20 µM (AID 1117336;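 active means compounds lowering colon cancer cell viability after pretreatment blocking the GSK3B kinase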). The conditions noted are these: HCT116 viability after GSK3B inhibitor, at 20 µM, stronger effect = higher value.
Test [4] is described as follows: inhibition of endothelial tube formation, primary screen, imaging, VEGF stimulated, CD31 staining, tube area, NPC library (AID 1117340;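 active means compound that reduces growth-factor-driven endothelial tube area in a mixed cell culture, no cutoff stated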). The note with it: VEGF-stimulated ADSC/ECFC co-culture, at 10 µM, stronger effect = higher value.
The nature of test [5]: GLP1 release stimulators, primary, NCI-H716, NPC library (AID 1117341;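 active means compound raises GLP1 secretion from the human gut endocrine cells, with no numeric limit stated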). The conditions noted are these: NCI-H716 cells, at 10 µM, stronger effect = higher value.
Test [6] in a line: HCT116 colon cancer cell growth inhibition, primary screen, CellTiter-Glo luminescence, NPC library (AID 1117342;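 active means compounds that lower survival of HCT116 colon cancer cells in the luminescence readout, no numeric limit stated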). The note with it: at 20 µM (top of the series).
A short description of test [7]: reduced SW480 viability measured with CellTiter-Glo, NPC library, primary (AID 1117343;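 active means compounds that lower viability of the colon cancer cells in the luminescence readout, with no numeric limit stated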). The note with it: CellTiter-Glo luminescence; at 20 µM (top of the series) unless noted.
Test [8] can be described thus: NPC library primary testing for decreased DLD-1 cell viability via CellTiter-Glo (AID 1117346;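 active means compounds that lower survival of DLD-1 colon cancer cells in the luminescence readout, no cutoff given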). The conditions noted are these: DLD-1 viability, CellTiter-Glo luminescence; at 20 µM (top of the series). (In general: ATP-based viability assays read luminescence as a measure of living cells.)
The nature of test [9]: viability loss in pontine glioma line – cell-based, JHH-DIPG-1, MIPE4.0, CellTiter-Glo, qHTS, dose response (AID 1347062; cut-off not given, nearly all actives have AC50 up to about 27 µM). The note with it: JHH-DIPG-1 viability, CellTiter-Glo ATP luminescence.
Test [10] can be described thus: viability loss in pontine glioma line – cell-based, SU-DIPG-IV, MIPE4.0, CellTiter-Glo, qHTS, dose response (AID 1347063).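 Further: compound exposure lasted 48 hours before the viability readout.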 The conditions noted are these: CellTiter-Glo ATP luminescence.
A short description of test [11]: viability loss in pontine glioma line – cell-based, SU-DIPG-XXV, MIPE5.0, CellTiter-Glo, qHTS, dose response (AID 1347065; cut-off not given, nearly all actives have AC50 up to about 26 µM;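 further: cells exposed to compound for 48 hours before ATP readout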). The conditions noted are these: CellTiter-Glo ATP luminescence.
A short description of test [12]: growth inhibition of DIPG cells – cell-based, MIPE4.0 library, CellTiter-Glo luminescence, qHTS (AID 1347066).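 Further: cells exposed to compound for 48 hours before readout.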 The conditions noted are these: SU-DIPG-VI viability, CellTiter-Glo ATP luminescence.
Test [13] can be described thus: JHH-DIPG-1 glioma cell viability, MIPE5.0 library, CellTiter-Glo luminescence, qHTS (AID 1347067; cut-off not given, nearly all actives have AC50 up to about 26 µM;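 further: cells exposed to compound for 48 hours before readout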). The conditions noted are these: JHH-DIPG-1 glioma viability, CellTiter-Glo ATP luminescence.
Test [14] is described as follows: growth inhibition of DIPG cells – cell-based, MIPE5.0 library, qHTS (AID 1347068; cut-off not given, nearly all actives have IC50 up to about 30 µM). The conditions noted are these: SU-DIPG-XXV viability.
A short description of test [15]: viability loss with induced miR-34 in A549 – imaging, A549 dox-inducible miR-34, nuclei and caspase counts, primary screen (AID 1347080;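 active means compounds whose cell count with miR-34 switched on is under 0.7 times the count with it off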). The note with it: A549 miR-34 inducible, Hoechst nuclei count, 48 h.
Test [16] is described as follows: MELAS cybrid and Rieske KO viability enhancers – cell-based, MELAS cybrids, Rieske KO mouse fibroblasts, CellTiter-Glo, primary screen (AID 1508586;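 active means mean z-score across replicates of 1.96 or higher in either the MELAS or the Rieske mutant cell line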;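 further: z relative to plate mean and SD of compound and empty wells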). The conditions noted are these: low glucose.
Test [17] can be described thus: galactose survival enhancers in mitochondrial complex I cybrids – cell-based, galactose medium, ATP luminescence, primary screen (AID 1645843;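 active means z-score of at least 1.8 in each of two replicates, scored against plate mean and spread of sample wells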;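 further: positive z means more ATP and so rescue of galactose-driven cybrid death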). The conditions noted are these: complex I mutant cybrid cells, 72 h, stronger effect = higher value.
The nature of test [18]: P. berghei load reduction in hepatocytes – cell-based, HepG2, luciferase luminescence, HepG2 viability, primary screen (AID 624349; in the data active means parasite load remaining mostly below about 12%, no sharp cut-off; inactive means mostly above about 10%;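 further: 100% = mean of DMSO negative control wells on the same plate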). The note with it: P. berghei liver stage in HepG2, luciferase luminescence, concentration not given here; parasite load remaining: stronger effect = lower value; viability: measured here: HepG2 viability without parasites.
Where [19] appears, read: stronger effect = lower value, cell number ratio, induced over uninduced.
The mark [20] stands for this setting: measured here: relative caspase fold change +Dox/-Dox.
The mark [21] stands for this setting: measured here: total cells with miR-34 induction, stronger effect = lower value.
Where [22] appears, read: measured here: total cells without miR-34 induction.
[23] abbreviates: MELAS cybrid survival, CellTiter-Glo 48 h, stronger effect = higher value.
Setting [24] is: Rieske KO mouse fibroblast survival, CellTiter-Glo 72 h.

Regarding `O=C(O)c1nc(=O)[nH]c(=O)[nH]1`, the nuclear beta-catenin stimulation in test [1] (at 10 µM) was 0.4% (inactive); in test [1] (stimulation, at 2 µM), 0.2%. In [2], the insulin secretion stimulation was -2.5% (inactive). The viability decrease in [3] was -8.95% (inactive). Moreover, in test [4], the tube area decrease is -8.3% (inactive). For the same molecule, in test [5], the GLP1 secretion stimulation was 0.9% (inactive). In addition, in test [6], the inhibition of viability was -17.1% (inactive). Moreover, the viability decrease (inhibition) in test [7] is 29% (inactive); in test [8], 12.8% (inactive). Further, the outcome in test [9], in test [10], in test [11], in test [12], in test [13] and in [14] was inactive.
In the case of `COc1cc(C(C)=O)ccc1OCCCN1CCC(c2noc3cc(F)ccc23)CC1`, the nuclear beta-catenin stimulation was 1.5% (inactive) in test [1] (at 10 µM) and 0.5% in test [1] (stimulation, at 2 µM). Further, the insulin secretion stimulation in test [2] is 3.8% (inactive). The viability decrease in [3] was 66.1% (active). In addition, in test [4], the tube area decrease is 16.7% (inactive). For the same molecule, in test [5], the GLP1 secretion stimulation is 6.5% (inactive). Moreover, the inhibition of viability in [6] is 80.7% (active). For the same molecule, the viability decrease (inhibition) in test [7] is 100% (active); in [8], 33.5% (inactive). Also, in test [10], the molecule was classed as inactive. In addition, the fold change in [15] (setting [19]) is 0.893 (inactive) and 0.919 (inactive); in test [15] (setting [20]), 0.354 and 0.917. The cell count in test [15] (setting [21]) is 6850 and 7430; in test [15] (setting [22]) it was 7670 and 8090. Also, the z-score is -0.601 (inactive) and -0.433 (inactive) in test [16] (setting [23]); 0.999 and 0.549 in [16] (setting [24]); -1.19 (inactive) in [17].
In the case of `CCCCCCCCCCCCCCCC(=O)O`, the nuclear beta-catenin stimulation in [1] (at 10 µM) was 0.3% (inactive); in test [1] (stimulation, at 2 µM) it was 1.7%. In [2], the insulin secretion stimulation was 2.3% (inactive). Besides, the viability decrease in [3] is 2.25% (inactive). Further, in [4], the tube area decrease was -25.4% (inactive). Besides, in [5], the GLP1 secretion stimulation is 0.3% (inactive). In [6], the inhibition of viability is -38.8% (inactive). Moreover, the viability decrease (inhibition) in test [7] is 32.7% (inactive); in [8] it was 8.5% (inactive). Also, the fold change in test [15] (setting [19]) is 1.03 (inactive); in test [15] (setting [20]), 1.12. Besides, the cell count in [15] (setting [21]) amounted to 5900; in test [15] (setting [22]), 5710.
Broadly, the viability is a read-out of living cells in per cent, often relative to untreated cells. Turning to `O=C(Nc1cccc2c(=O)cc(-c3nn[nH]n3)oc12)c1ccc(OCCCCc2ccccc2)cc1`, the parasite load remaining in test [18] was 45% (inactive). For the same molecule, in [18], the viability turned out to be 94.5%. Also, the nuclear beta-catenin stimulation in test [1] (at 10 µM) is 0.3% (inactive); in test [1] (stimulation, at 2 µM), -0.2%. The insulin secretion stimulation in test [2] is 2.85% (inactive). The viability decrease in [3] was 108% (active). Besides, the tube area decrease in test [4] was -18.5% (inactive). The GLP1 secretion stimulation in test [5] is 21.5% (active). Further, in [6], the inhibition of viability is 112% (active). Besides, the viability decrease (inhibition) in [7] is 125% (active); in [8], 88.8% (active). For the same molecule, the molecule was called inactive in test [12]. Besides, the fold change was 0.93 (inactive) and 0.898 (inactive) in [15] (setting [19]); 0.309 and 1.37 in test [15] (setting [20]). Besides, the cell count in [15] (setting [21]) is 5160 and 10700; in [15] (setting [22]), 5550 and 12000. The z-score in test [16] (setting [23]) is 0.447 (inactive) and -0.129 (inactive); in test [16] (setting [24]) it was 0.183 and 0.319; in test [17], 1.36 (inactive).
As for `CN(c1nccc(=O)[nH]1)C1CCN(c2nc3ccccc3n2Cc2ccc(F)cc2)CC1`, the nuclear beta-catenin stimulation in [1] (at 10 µM) is -1.9% (inactive); in test [1] (stimulation, at 2 µM), -0.5%. The insulin secretion stimulation in test [2] is 4.3% (inactive). Also, the viability decrease in test [3] is -6.8% (inactive). In addition, the tube area decrease in test [4] is 10.5% (inactive). Moreover, the GLP1 secretion stimulation in test [5] is -3% (inactive). The inhibition of viability in test [6] is 26.2% (inactive). For the same molecule, the viability decrease (inhibition) in test [7] was 9.6% (inactive); in [8], -5.1% (inactive). The molecule was called inactive in [9], in test [10] and in test [12]. Also, the z-score was 0.306 (inactive) in test [16] (setting [23]) and 0.258 in test [16] (setting [24]).
